Experimental data published in PubChem BioAssay AID1794842 (National Center for Advancing Translational Sciences (NCATS), 2023).
Fewer than 10 of roughly 2,800 compounds were called active. Calls follow the shape of the dose curve; as a rule, active = well fitted curve in the direction sought with a large enough effect; inconclusive = small, poorly fitted or top-dose-only effect, or another doubt; inactive = no such curve, though single readings can be large or run the other way. The list is a sample of the results.

Each compound was assayed against Metallo-beta-lactamase type 2 (Klebsiella pneumoniae) (UniProt C7C422) (assay: qHTS to identify inhibitors of the New Delhi Metallo-beta-lactamase (NDM): Meropenem screen against the machine-based learning selections.). Details: Purified NDM-1, meropenem hydrolysis, absorbance 300 nm; series mostly up to 38.4 µM.
Chain of Metallo-beta-lactamase type 2 (Klebsiella pneumoniae) (C7C422 whole entry, looked up): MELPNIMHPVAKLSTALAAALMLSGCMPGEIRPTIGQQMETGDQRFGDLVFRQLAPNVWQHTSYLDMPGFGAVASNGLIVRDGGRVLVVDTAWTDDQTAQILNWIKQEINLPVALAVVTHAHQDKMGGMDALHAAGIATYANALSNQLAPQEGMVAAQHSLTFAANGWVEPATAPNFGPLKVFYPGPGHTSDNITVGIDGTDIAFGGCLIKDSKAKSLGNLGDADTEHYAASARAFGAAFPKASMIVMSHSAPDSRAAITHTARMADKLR
Description: Assay Submitter (PI): James Inglese Ph.D., Patricia Dranchak Ph.D., Mahesh Aitha Ph.D. Assay Development and Screening Technology Laboratory (ADST) National Center for Advancing Translational Sciences (NCATS), Rockville, MD National Institute of Health (NIH), Bethesda, Maryland The metallo-beta-lactamases (MBL) are a main antibiotic resistance mechanism evolved by bacteria. There is an urgent clinical need for MBL inhibitors to mitigate this growing threat. To support a machine-based learning study, qHTS has been used to experimentally test inhibitors identified by prediction tools.
PROTOCOL TABLE (as described by Inglese et al., 2007) SEQUENCE No. (e.g., 1, 2, 3, etc.); […] (e.g., enzyme, Incubation, Reagent, etc.); VALUE; DESCRIPTION Primary Screen 1; NDM-1; 4 uL of 3 nM enzyme [2 nM final] in 50 mM HEPES (pH 7.0), 1 uM […], 0.01% Tween20; Use BioRaptr to dispense into two sets of Aurora black, clear bottom high base 1536-well plates 2; Compounds; 23 nL; Use Pin Tool (Wako) to transfer DMSO control and library compounds in DMSO 3; Incubate; >30 min 4a; Reagent; 2 uL of 50 uM nitrocefin [16.7 uM final] to one set of assay plates 4b; Reagent; 2 uL of 150 uM meropenem [50 uM final] to second set of assay plates 5a; Incubate; 15 min 5b; Incubate; 30 min 6a; Detector; Absorbance at 485 nm (bandwidth = 5 nm, 25 flashes/well) on Tecan Infinity 6b; Detector; Absorbance at 300 nm (bandwidth = 5 nm, 25 flashes/well) on Tecan Infinity NOTES (numbers refer to sequence above) 1; Column 1 of each plate received assay buffer without enzyme and columns 2-48 received enzyme for a final assay concentration of 2 nM. 2; Control plate contained DMSO in columns 1, 2, 3, and 4. 3; Compound interaction with enzyme. 4; Nitrocefin and meropenem substrates were prepared in the same assay buffer as step 1 for a final assay concentration of 16.7 uM and 50 uM, respectively, and added to all wells across respective sets of assay plates. 5; Default reader settings were applied for absorbance read at 485 nm (nitrocefin) or 300 nm (meropenem), bandwidth = 5 nm, 25 flashes/well. References: Inglese J, Shamu CE, Guy RK. 2007. Reporting data from high-throughput screening of small-molecule libraries. Nat Chem Biol. doi:10.1038/nchembio0807-438 Yasgar A, Shinn P, Jadhav A, Auld D, Michael S, Zheng W, Austin CP, Inglese J, Simeonov A. 2008. Compound Management for Quantitative High-Throughput Screening. J Lab Autom 13:79 - 89. doi:10.1016/j.jala.2007.12.004

outcome, inactive:
COc1ccc(C(=O)NC[C@H]2O[C@@H](CC(=O)N3CCN(c4ccccc4OC)CC3)[C@H](O)[C@@H]2O)cc1
COc1ccc(CN2C(=O)[C@@H]3C[C@@H](O)CN3C3(CN(C4CCC4)C3)C2=O)cc1
O=C(Cc1ccccc1Cl)N1CCC(Cc2nc(-c3ccc(F)cc3)no2)CC1
Cc1[nH]c2c(c1C(=O)N1CCCC(CCc3ccc(F)cc3)C1)C(=O)CCC2 (configuration not stated)
O=C(c1ccccc1Cl)N1CCC2(CC1)Cc1ccccc1NC2=O
Cc1ccc(C(=O)NC2CCN(c3cn[nH]c(=O)c3)CC2)cc1C
O=C(NC1CCCCC1)O[C@@H]1CO[C@H]2[C@@H]1OC[C@@H]2NS(=O)(=O)c1ccc(Cl)cc1
O=C(Nc1ccc(C2(C(=O)NCc3ccco3)CCCCC2)cc1)C1CC1
CN1Cc2ccc(NCc3ccccc3)nc2C(C)(C(=O)NCCc2cnc[nH]2)C1 (configuration not stated)
CN1c2cccnc2CN(Cc2cccc(Cl)c2)CC[C@H]1CO
COc1ccc2nc(C[C@@H]3C[C@@H](C(C)C)[C@H](CNC(=O)Nc4ccc(F)cc4)C=C3C)[nH]c2c1
COc1ccc(C(=O)N2C[C@@H]3OCC(=O)N(Cc4nccn4C)[C@@H]3C2)cc1
COc1ccccc1CN1CC(c2noc(-c3ccc(C)cc3C)n2)CC1=O (configuration not stated)
COc1ccccc1-c1ccc2ncc(Nc3cccc(N[S+](C)(=O)[O-])c3)n2n1
Cc1nccn1-c1ccccc1CNC1CCC2(CCNCC2)CC1
COC(=O)[C@H](NC(=O)[C@@H]1C[C@@H](NS(=O)(=O)c2cccc(C(F)(F)F)c2)CCN1C(=O)CCC(=O)O)C(C)C
C=CCNC(=O)[C@@H]1Cc2cn(Cc3ccncc3)c3cccc(c23)[C@H](CC(C)C)N1
COc1cccc(CN2C[C@@H]3C(C(=O)O)[C@@H]3C2)c1OCCn1ccnc1 (some centres not stated)
COC(=O)CO[C@@H]1CO[C@H]2[C@@H]1OC[C@@H]2NC(=O)Nc1cccc(C(F)(F)F)c1
c1cc(-c2n[nH]c(CNC3CCC4(CCNCC4)CC3)n2)ccn1
COCC(=O)N1CCc2nc(N(C)CCc3ccncc3)[nH]c(=O)c2CC1
O=C1CC(C(=O)O)C2(CCN(c3cc(C(=O)O)c4ccccc4n3)CC2)N1 (configuration not stated)
O=C1Nc2ccc(/C=C/c3ccccc3)cc2C(=O)N2CC[C@H](NS(=O)(=O)c3cccs3)[C@@H]12
COC(=O)c1ccc2nc(C[C@@H]3C[C@@H](C(C)C)[C@H](CNCc4ccccc4F)C=C3C)[nH]c2c1
CCCCc1cc(C[C@@H]2C[C@H](NC(=O)NCC)C2(C)C)no1
COCC(=O)N1CC[C@@H](CC(=O)O)[C@@H](CC2=NCCc3cc(OC)ccc32)C1
O=C(Nc1cccnc1)N1CCOC[C@H](Oc2ccccc2)C1
c1c(CC2CCCCC2)nnn1[C@H]1CO[C@H]2[C@@H]1OC[C@@H]2NCC1CCCCC1
O=C(Nc1ccc(F)cc1)N1C[C@@H]2OCC(=O)N(Cc3ccc(OC(F)(F)F)cc3)[C@@H]2C1
O=C(Nc1ccc(Oc2ccccc2)cc1)N[C@H]1CO[C@H]2[C@@H]1OC[C@H]2OC(=O)Nc1cccc(C(F)(F)F)c1
Cc1cc(C(=O)N[C@@H]2C[C@H](Cn3cc(C4CC4)nn3)[C@@H](O)[C@H]2O)no1
Cc1cc(-c2ccccc2)nc(CN2CC[C@@](O)(C3CCC3)[C@H](C)C2)n1
CCOCCN1C(=O)COC[C@@H]1[C@H](O)c1ccc(NC(=O)Cc2ccccc2)cc1
COCC(=O)N[C@H]1C[C@H]2C(=O)NC[C@@H](CCC(=O)N3CCN(c4ccccn4)CC3)N2C1
COc1ccc(OC)c(S(=O)(=O)N2CCCC(Cn3c(C)nc4cccnc43)C2)c1 (configuration not stated)
O[C@@H]1C[C@@H](c2nc(-c3ccc4c(c3)OCO4)no2)N(Cc2cc3ccccc3o2)C1
CC1=C[C@@H](CNC(=O)COCC(=O)O)[C@H](C(C)C)C[C@H]1Cc1nc2ccc(C)cc2[nH]1
NCCn1cc(C(=O)NCCS(=O)(=O)N2CCCC2)nn1
C=CCN1CCN(C(=O)[C@@H]2Cc3c[nH]c4cccc(c34)[C@H](CC(C)C)N2)CC1
COc1ccc(-c2noc([C@@H]3C[C@H](NCc4ccc(N(C)C)cc4)CN3C)n2)cc1
COc1cc(F)cc(-c2cnc3[nH]cc(CC(=O)NCc4cccnc4)c3c2)c1
Oc1cccc(Nc2cnc3ccc(-c4ccc(F)cc4)nn23)c1
CCc1ccc(-c2nc(C3CC(=O)N(c4ccc(C)cc4)C3)no2)cc1 (configuration not stated)
COc1ccc([C@@H](NC(=O)c2ccc3cccc(F)c3n2)C2CC(O)C2)cn1 (some centres not stated)
COc1ccc(Nc2cc3c(cn2)CN(CCc2ccccc2)CCN3)cc1
COc1ccc(-c2noc([C@@H]3Cc4nc[nH]c4CN3C(=O)Nc3ccc(C)cc3)n2)cc1
CCOC(=O)N1CCN(C(C(=O)O)c2ccc(OC)nc2OC)CC1 (configuration not stated)
O=C(O)CCC(=O)N1Cc2[nH]cnc2C[C@H]1C(=O)NC1CCCCC1
CO[C@H]1[C@H](NC(=O)COc2ccccc2)c2ccccc2C12CCNCC2
COc1ccc(-c2cc(N3CCCC(NC(=O)c4cccn4C)C3)n[nH]2)cc1 (configuration not stated)
CC1=C[C@@H](CNC(=O)c2cncnc2)[C@H](C(C)C)C[C@H]1CC(=O)N(C)Cc1ccccc1
CCOCC(=O)N1CCC(N2CC3CC(C2)[C@H]2CCCC(=O)N2C3)CC1 (some centres not stated)
NC(=O)c1cccc(-c2cc3c(cn2)CN(Cc2ccncc2)CCN3)c1
Cc1ccc(-c2noc([C@@H]3Cc4nc[nH]c4CN3Cc3ccccc3)n2)cc1
Cn1cc(-c2cnc(NC(=O)c3c[nH]c4ccccc34)c3c2CCO3)cn1
O=C(NCCc1ccc(Cl)cc1)c1nc(-c2cc(Cl)cc(Cl)c2)c2ccccn12
CCCNC(=O)N(C1CCOCC1)C1CCN(C(=O)Nc2c(F)cccc2F)CC1
